HIF act: HIF pathway transcriptional activators, primary screen, cell-based, U2OS HRE-luciferase, luminescence | U2OS HRE-luciferase reporter; normalized: DMSO 0%, desferrioxamine 100% | activation, % at 7.5 µM (by protocol) | hit rate 0.32% among 300,000;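 active means mean activation of at least 10% of the iron chelator positive control signal, with at least half of replicates also reaching 10%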
AHR activator: AHR activators, primary screen, cell-based, luminescence, luciferase reporter, human | Aryl hydrocarbon receptor (Homo sapiens), P35869 | AHR-responsive luciferase reporter cells | activation, % at 5 µM | hit rate 2.5% among 320,000 | AID 2796, 2010; in the data active means activation above about 47%;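 further: 0% = vehicle wells and 100% = reference agonist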
Target sequence (P35869 whole entry, looked up): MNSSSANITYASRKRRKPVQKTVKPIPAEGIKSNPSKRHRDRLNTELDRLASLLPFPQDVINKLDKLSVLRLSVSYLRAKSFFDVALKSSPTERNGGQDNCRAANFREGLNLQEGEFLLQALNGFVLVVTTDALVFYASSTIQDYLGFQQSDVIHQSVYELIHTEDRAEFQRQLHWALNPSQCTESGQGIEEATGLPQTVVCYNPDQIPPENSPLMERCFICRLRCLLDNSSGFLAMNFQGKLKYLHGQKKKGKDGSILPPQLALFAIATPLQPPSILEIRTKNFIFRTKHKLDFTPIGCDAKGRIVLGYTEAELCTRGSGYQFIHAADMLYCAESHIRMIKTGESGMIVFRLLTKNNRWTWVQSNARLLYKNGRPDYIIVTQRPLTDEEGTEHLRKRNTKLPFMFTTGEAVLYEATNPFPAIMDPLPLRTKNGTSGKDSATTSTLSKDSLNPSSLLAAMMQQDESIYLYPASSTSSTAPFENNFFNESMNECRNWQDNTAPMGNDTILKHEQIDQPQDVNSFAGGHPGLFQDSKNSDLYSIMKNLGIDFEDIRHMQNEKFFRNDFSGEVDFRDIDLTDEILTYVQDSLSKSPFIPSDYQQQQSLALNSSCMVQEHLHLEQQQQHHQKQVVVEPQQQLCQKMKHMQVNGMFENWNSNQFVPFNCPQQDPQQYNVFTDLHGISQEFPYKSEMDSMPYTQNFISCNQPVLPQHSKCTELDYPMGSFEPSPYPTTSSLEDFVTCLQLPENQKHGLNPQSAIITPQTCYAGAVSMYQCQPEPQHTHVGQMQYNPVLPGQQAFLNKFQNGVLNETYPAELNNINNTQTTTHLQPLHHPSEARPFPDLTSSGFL
Yeast superoxide: reduction of superoxide in aged yeast, primary screen, HTS; S. cerevisiae aged cells, superoxide DHE fluorescence; hits give low values; superoxide response (% of plate mean), % at 10 µM; hit rate 0.18% among 330,000;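 active means superoxide response under a set limit, about three screen SD below normal, cut at about 65% in these data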;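 further: yeast aged for seven days with compound at 30 °C before DHE staining; 100% = average MFI of all compound-treated wells on the plate with controls excluded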
PLCg1 inh: PLC-gamma1 enzyme inhibitors, primary screen, biochemical, fluorescence, purified enzyme; inhibition, % at 12.2 µM; hit rate 0.84% among 370,000; fluorogenic substrate; 1-phosphatidylinositol 4,5-bisphosphate phosphodiesterase gamma-1 (Homo sapiens), P19174; in the data active means inhibition above about 9.5%
PLCb3 inh: human PLC-beta3 inhibitors, primary screen, biochemical, fluorescence | 1-phosphatidylinositol 4,5-bisphosphate phosphodiesterase beta-3 (Homo sapiens), Q01970 | Purified PLC-beta3, fluorogenic substrate | inhibition, % at 12.2 µM | hit rate 0.18% among 370,000 | AID 720704, 2013; in the data active means inhibition above about 11%;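 further: 0% = median of compound wells on plate and 100% = full blocker control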
sPLA2-III inh: human group III sPLA2 inhibitors, primary screen, biochemical, QFRET, BODIPY PC-A2 liposome substrate; Group 3 secretory phospholipase A2 (Homo sapiens), Q9NZ20; QFRET BODIPY PC-A2 liposome hydrolysis, fluorescence; inhibition, % at 12.2 µM; hit rate 0.56% among 370,000; AID 743126, 2013;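 active means inhibition above mean plus 3 SD of compounds lying within the high and low control bounds, cut at about 19% in these data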;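 further: 0% = median of test compound wells and 100% = no enzyme DMSO wells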
CR mimetic CP: superoxide lowering in aged yeast cells, confirmation, cherry picked compounds. superoxide response (% of plate), % at 10 µM. hit rate 1% among 850. S. cerevisiae aging, superoxide DHE fluorescence; hits give low values. shares compounds with Yeast superoxide;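 active means superoxide signal below 65% of the plate average of sample wells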;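 further: cells aged with compound for 7 days at 30 degrees C before staining; 100% equals mean DHE fluorescence of all compound wells on the plate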
DHE fluor count: DHE quenching or ROS scavenging interference in aged yeast, artefact control for yeast caloric restriction mimetic project, S. cerevisiae BY4741, flow cytometry; shares compounds with Yeast superoxide; fluorescence response, % at 10 µM; 850 tested, under 10 active; DHE fluorescence; hits give low values;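 active means fluorescence response below 15%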;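 further: percent of the mean fluorescence averaged over all compound wells on the plate; lower means stronger quenching of DHE signal or ROS scavenging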
* hit, by the source's call; x = no result given. This is a sample that favours compounds with a hit; in the whole collection about 3.9% have one here.

SMILES	HIF act	AHR activator	Yeast superoxide	PLCg1 inh	PLCb3 inh	sPLA2-III inh	CR mimetic CP	DHE fluor count
COC(=O)[C@]12C[C@H](CC(=O)NCc3cccc4ccccc34)C(=O)N(CCC3=CCCCC3)C1=C[C@H](C1CCCC1)O[C@@H]2C	x	x	x	-1	0	-18	x	x
Cn1cc(C2CC(c3ccccc3)=NN2C(=O)c2ccccc2)c2ccccc21 (stereo not given)	3	30	59*	-1	-2	7	93	103
CCc1ccc(C(C)NC(=S)NC2CCCCC2)cc1 (stereo not given)	0	x	102	x	x	x	x	x
COc1ccc(C(=O)NCC(=O)OCC(=O)NC(=O)c2ccc(C(C)(C)C)cc2)cc1OC	x	0	145	6	-10	10	x	x
Cc1ccc(C(=O)N2CCN(c3ccccc3Cl)CC2)cc1[N+](=O)[O-]	-1	4	73	3	2	-6	92	99
COc1cccc(-c2nc(CS(=O)(=O)CC(=O)N3CCCCC3)c(C)o2)c1	0	6	74	-1	-7	2	x	x
O=C(Nc1ccccc1-c1nc2ccccc2[nH]1)c1ccc(S(=O)(=O)N2CCCCC2)cc1	0	x	x	0	2	-1	x	x
CC(=O)c1ccc(NS(=O)(=O)c2ccccc2)cc1	0	0	104	2	-6	3	94	86
COc1ccc(CCNC(=O)C(C)OC(=O)c2nsc(Cl)c2Cl)cc1OC (stereo not given)	-1	-1	95	-2	-3	4	x	x
COc1ccc(CNC(=O)c2cc3ccccc3oc2=O)cc1	0	-4	63*	1	-8	4	96	93
Cc1cccc(NC(=O)C2CCCN2S(=O)(=O)c2cccnc2)c1C (stereo not given)	x	x	x	1	3	5	x	x
CCOc1ccc(C(=O)N(CN2CCCC2=O)c2ccc(C)cc2)cc1	0	1	100	1	-1	-4	x	x
Nc1ccc(F)c(CN2CCN(c3ncc(Cc4ccccc4)cn3)CC2)c1	x	x	x	-1	-1	1	x	x
COc1cc(C)c(Br)cc1S(=O)(=O)N1CCCC1	0	-4	102	-2	1	-2	100	95
COc1ccc(CNC(=O)C2CCN(S(=O)(=O)N3CCC4(CC3)OCCO4)CC2)c(OC)c1	0	-1	63*	1	2	4	112	132
CCN(CC)C(=O)CCn1nc(-c2ccc(C)cc2)c2ccccc2c1=O	-18	2	37*	x	x	x	100	94
Cc1noc(C)c1S(=O)(=O)Nc1ccc2c(c1)C(=O)N([C@H](C)CO)C[C@H](C)[C@@H](CN(C)C(=O)CCCN(C)C)OCCCC[C@@H](C)O2	x	x	x	3	-2	-2	x	x
COC(=O)c1cc(S(=O)(=O)NCc2cccc(OC)c2)cn1C	0	-1	98	0	2	3	x	x
CCCCCCCCN1C(=O)[C@@H](CC(=O)N2CCN(C(=O)c3ccco3)CC2)C[C@@]2(C(=O)OC)C1=C[C@H](C(C)C)O[C@@H]2C1CC1	x	x	x	2	3	-10	x	x
COc1ccc(CNC(=O)CNC(=O)c2ccc(C(C)(C)C)cc2)cc1OC	-6	5	62*	3	-3	2	104	89
COc1ccc(Nc2nc(NCCO)nc(N3CCCC3)n2)cc1	0	28	106	1	-2	0	x	x
COc1ccc(CCNC(=O)c2ccc(OCC(=O)N3CCOCC3)c(OC)c2)cc1OC	0	1	64*	1	-4	-1	100	104
O=C(COC(=O)c1ccc2c(c1)OCO2)Nc1ccccc1OC(F)F	x	-1	103	2	2	-2	x	x
N#C/C(=C\Nc1ccc2cn[nH]c2c1)c1nc(-c2ccc(Cl)cc2)cs1	-1	52*	120	-6	-16	-1	x	x
Cc1nc2ccc(NC(=O)c3nn(CC(C)C)c(=O)c4ccccc34)cc2s1	1	5	57*	-9	-18	-22	114	122

High-throughput results from PubChem BioAssay.
